Assay results published in the antibiotic and cytotoxicity screens of Wong et al. (2023).
Screen size: about 39,000 compounds; about 500 (1.3%) were called active. The entries come from a sample that favours actives as a whole.

system: S. aureus RN4220; assay: growth inhibition call (relative growth <= 0.2); settings: 50 µM

Growth inhibition call, active:
CC(N)O.Cc1cc(CC(C)CC(C)(C)C)n(O)c(=O)c1 (configuration not stated)
O=C1O[C@@H](c2ccccc2)[C@@H](c2ccccc2)N2[C@@H](c3ccc(O)cc3)[C@]3(C(=O)Nc4ccc(C#CC5=CCCCC5)cc43)[C@@H](C(=O)O)[C@H]12
Cc1cc2nc(C(=O)N[C@H]3CCN(C)C3)cc(-c3ccccc3Cl)c2c(C)c1-c1ccc(CO)cc1
O=C(N[C@H](c1ccc(F)cc1)c1ccc2ccccc2n1)C1CCN(CCOc2ccc(Cl)cc2)CC1
O=C(C[C@@H]1CC[C@@H]2[C@H](COC[C@H](O)CN2C(=O)Nc2cc(Cl)cc(Cl)c2)O1)N1CCOCC1
O=C(C[C@@H]1CC[C@H]2[C@@H](COC[C@H](O)CN2C(=O)Nc2ccc(Cl)c(Cl)c2)O1)NCc1ccncc1
COC(=O)[C@@H](N)Cc1ccc(-n2cc(CCC(=O)NO)nn2)cc1
COc1ccc(C2=N[C@@H](c3ccc(Cl)cc3)[C@@H](c3ccc(Cl)cc3)N2C(=O)N2CCNC(=O)C2)c(OC(C)C)c1
NC(=O)N/N=C/c1ccc([N+](=O)[O-])o1
C[C@@H]1CN([C@@H](C)CO)C(=O)c2cccc(NS(C)(=O)=O)c2O[C@@H]1CN(C)C(=O)Nc1ccc(C(F)(F)F)cc1
CC(C)(C)[S@@+]([O-])N1Cc2cc(C(=O)O)nc(-c3ccc(Br)cc3)c2[C@H]1CCO[Si](C)(C)C(C)(C)C

Growth inhibition call, inactive:
O=C(C[C@@H]1CC[C@@H]2[C@H](COC[C@H](O)CN2C(=O)Nc2cccc(F)c2)O1)NCCCN1CCOCC1
COC(=O)c1cn(CCNC(=O)[C@@H](NS(=O)(=O)c2ccc(C)cc2)C(C)C)nn1
CO[C@@H]1CN(C)C(=O)c2ccc(NS(=O)(=O)CC(F)(F)F)cc2OC[C@H](C)N(Cc2nccs2)C[C@H]1C
COC(=O)c1c(C)c2c(c(C)c1OC)OC(=O)c1c(C)c(Cl)c(OC)c(Cl)c1O2
C[C@H]1CN([C@@H](C)CO)C(=O)c2cc(C#CCN(C)C)cnc2O[C@@H]1CN(C)Cc1cccc(C(=O)O)c1
COc1ccc(S(=O)(=O)Nc2ccc3c(c2)CC(=O)N([C@H](C)CO)C[C@@H](C)[C@H](CN(C)S(=O)(=O)c2ccc(F)cc2)O3)cc1
C[C@@H]1CN([C@H](C)CO)S(=O)(=O)c2ccc(C#CCN(C)C)cc2O[C@H]1CN(C)Cc1ccc2c(c1)OCO2
O=c1[nH]c(=O)n(C2CC(O)C(CO)O2)cc1I (configuration not stated)
Cc1ccc(S(=O)(=O)Nc2cccc3c2O[C@H](CN(C)C(=O)Nc2cccc4ccccc24)[C@@H](C)CN([C@@H](C)CO)C3=O)cc1
Cc1ccc(S(=O)(=O)N(C)C[C@H]2OCCCC[C@@H](C)Oc3ccc(NC(=O)CCCCCC(=O)Nc4ccccc4N)cc3C(=O)N([C@H](C)CO)C[C@@H]2C)cc1
Cc1cc(O)cc(=O)[nH]1
C[C@H]1CN([C@@H](C)CO)C(=O)Cc2cc(NC(=O)Nc3cccc4ccccc34)ccc2O[C@@H]1CN(C)C(=O)Nc1ccc(F)cc1
CS(=O)(=O)CCNCc1ccc(-c2ccc3ncnc(Nc4ccc(OCc5cccc(F)c5)c(Cl)c4)c3c2)o1 [listing 1 of 2 here]
CS(=O)(=O)CCNCc1ccc(-c2ccc3ncnc(Nc4ccc(OCc5cccc(F)c5)c(Cl)c4)c3c2)o1 [listing 2 of 2 here]
C[C@@H]1CN([C@H](C)CO)C(=O)c2cc(NC(=O)Nc3ccc(C(F)(F)F)cc3)ccc2O[C@@H](C)CCCCO[C@H]1CN(C)C(=O)C1CCCCC1
COCC#Cc1ccc2c(c1)O[C@H](CN(C)S(=O)(=O)c1ccc(C)cc1)[C@H](C)CN([C@@H](C)CO)S2(=O)=O
C[C@@H]1CN([C@@H](C)CO)C(=O)c2cccc(NC(=O)c3cnccn3)c2O[C@H]1CN(C)S(C)(=O)=O
COc1cc(C)c(C=CC=CC=CC=CC(=O)O)c(C)c1C
COc1ccc(NC(=O)N(C)C[C@H]2Oc3c(NC(=O)c4ccc(-c5nccs5)cc4)cccc3C(=O)N([C@@H](C)CO)C[C@H]2C)cc1
O=C1CCCNc2ccc(Cl)cc21
CC(=O)N1[C@H](CO)[C@H](c2ccccc2)[C@H]1CNC(=O)CN1CCOCC1
O=c1c2ccccc2oc2ccccc12
Cc1ccc(-c2ccc3c(c2)O[C@H](CN(C)C(=O)NC(C)C)[C@@H](C)CN([C@@H](C)CO)S3(=O)=O)cc1
O=C(C[C@H]1CC[C@H]2[C@@H](COC[C@H](O)CN2C(=O)Nc2ccc(Cl)c(Cl)c2)O1)NCc1ccc(Cl)c(Cl)c1
COc1cccc(C#Cc2cnc3c(c2)C(=O)N([C@@H](C)CO)C[C@H](C)[C@@H](CN(C)C(=O)C2CCOCC2)O3)c1
O=C([C@H]1[C@H](CO)[C@H]2Cn3c(cccc3=O)[C@@H]1N2CC1CCCC1)N1CCOCC1
C[C@@H]1CN([C@H](C)CO)C(=O)c2c(c3ccccc3n2C)-c2ccccc2CO[C@@H]1CN(C)C(=O)c1cc(Cl)cc(Cl)c1
COc1ccc(S(=O)(=O)N(C)C[C@@H]2OCc3cn(nn3)CCCC(=O)N([C@H](C)CO)C[C@H]2C)cc1
C[C@H]1CCCCO[C@H](CN(C)S(=O)(=O)c2ccc(Cl)cc2)[C@@H](C)CN([C@@H](C)CO)C(=O)c2cc(NC(=O)Nc3ccc4c(c3)OCO4)ccc2O1
CO[C@H](CN(C)C(=O)Nc1ccc(C(F)(F)F)cc1)[C@H](C)CN(Cc1ccccc1Cl)[C@H](C)CO
C[C@H](CO)N1C[C@H](C)[C@@H](CN(C)Cc2ccc3c(c2)OCO3)Oc2c(NC(=O)c3ccncc3)cccc2C1=O
C[C@@H]1CN([C@@H](C)CO)C(=O)Cc2cc(NS(=O)(=O)c3ccc(Cl)cc3)ccc2O[C@@H]1CN(C)C(=O)Nc1ccc(C(F)(F)F)cc1
O=C1O[C@@H](c2ccccc2)[C@@H](c2ccccc2)N2[C@@H](c3ccccc3OCCO)[C@]3(C(=O)Nc4ccc(C#CC5=CCCCC5)cc43)[C@@H](C(=O)O)[C@H]12
C[C@H](CO)N1C[C@H](C)[C@H](CN(C)S(=O)(=O)c2ccc(Cl)cc2)Oc2c(NC(=O)C3CCOCC3)cccc2C1=O
CCCCc1ccc(CC(=O)O)cc1
C[C@H](CO)N1C[C@H](C)[C@H](CN(C)C(=O)Nc2ccccc2)OCCCC[C@H](C)Oc2ccc(NS(=O)(=O)c3ccc(F)cc3)cc2C1=O
O=C(C[C@@H]1CC[C@H]2[C@@H](COC[C@H](O)CN2C(=O)Nc2cc(Cl)cc(Cl)c2)O1)N1CCOCC1
Cc1c2oc3c(C)ccc(C(=O)N[C@@H]4C(=O)N[C@H](C(C)C)C(=O)N5CCC[C@H]5C(=O)N(C)CC(=O)N(C)[C@@H](C(C)C)C(=O)O[C@@H]4C)c3nc-2c(C(=O)N[C@@H]2C(=O)N[C@H](C(C)C)C(=O)N3CCC[C@H]3C(=O)N(C)CC(=O)N(C)[C@@H](C(C)C)C(=O)O[C@@H]2C)c(N)c1=O
C[C@@H]1CCCCO[C@H](CN(C)S(=O)(=O)c2cn(C)cn2)[C@H](C)CN([C@@H](C)CO)C(=O)c2cc(NS(=O)(=O)c3ccc(F)cc3)ccc2O1
CO[C@H]1CN(C)C(=O)c2ccc(NC(=O)Nc3cccc(F)c3)cc2OC[C@H](C)N(C(=O)Nc2c(C)noc2C)C[C@@H]1C
Cc1ncc[nH]1
OCCc1ccc2c(c1)OCO2
C=c1ccc(C)cc1=C1NN=C(NC(=O)c2ccc(S(=O)(=O)N(CCOC)CCOC)cc2)O1
COc1ccc(NC(=O)N(C)C[C@@H]2OCCCC[C@@H](C)Oc3ccc(NC(=O)NC(C)C)cc3C(=O)N([C@H](C)CO)C[C@@H]2C)cc1
O=C(N[C@H](c1ccc(F)cc1)c1ccc2ccccc2n1)C1CCN(Cc2ccc3ccccc3n2)CC1
CC(C)NC(=O)Nc1ccc2c(c1)C(=O)N([C@@H](C)CO)C[C@@H](C)[C@H](CN(C)C(=O)Nc1ccc3c(c1)OCO3)O2
C[C@@H]1CN([C@H](C)CO)C(=O)c2cc(NC(=O)Nc3cccc4ccccc34)ccc2O[C@@H](C)CCCCO[C@H]1CN(C)S(=O)(=O)c1ccc(F)cc1
C[C@H]1CN([C@@H](C)CO)C(=O)c2cc(NC(=O)NC3CCCCC3)ccc2O[C@H]1CN(C)Cc1ccc(Cl)c(Cl)c1
O=C(C[C@H]1CC[C@H]2[C@@H](COC[C@@H](O)CN2C(=O)Nc2cccc(F)c2)O1)NCCCN1CCOCC1
C[C@@H]1CN([C@@H](C)CO)C(=O)c2cc(NS(=O)(=O)c3cccs3)ccc2O[C@@H]1CN(C)CC1CC1
O=C(C[C@H]1CC[C@H]2[C@@H](COC[C@H](O)CN2C(=O)Nc2ccc(Cl)cc2)O1)NCCc1ccncc1
Cc1ccc(NC(=O)c2ccc(CN3CC[C@H](N(C)C)C3)c(C(F)(F)F)c2)cc1Nc1nccc(-c2cncnc2)n1
COc1ccc(S(=O)(=O)Nc2ccc3c(c2)C(=O)N([C@@H](C)CO)C[C@@H](C)[C@H](CN(C)Cc2ccc(C(F)(F)F)cc2)OCCCC[C@H](C)O3)cc1
CO[C@@H]1CN(C)C(=O)c2ccc(NC(=O)Nc3ccccc3F)cc2OC[C@@H](C)N(Cc2ccccc2C(=O)O)C[C@H]1C
COCC#Cc1ccc([C@H]2[C@H](CO)N3C(=O)CN(C(=O)C4CCOCC4)C[C@@H]23)cc1
Nc1ccc(-n2cc(CCC(=O)NO)nn2)cc1
